Whole data set: some 68,000 sequences, median “fluorescence intensity (a.u.)” near 9,100, cut for the highest 2% near 16,000. The sample as a whole holds a higher share of the highest values than the screen did.
Biological target: OsWRKY34 (Oryza sativa, UniProt Q0JBA9 1-250)
Experiment: protein-binding microarray (RPBM); PBS, 2% BSA, 51.3 ng/ul salmon testes DNA, 50 uM zinc acetate, 200 nM TF, 25 C, 1 h; high values mean tight binding
Details: protein: recombinant; tags: N-terminal polyhistidine and DsRed monomer fusion (pET32a); label: CyDye5-dUTP incorporated in the synthesized complementary strand; 3' TTTTT single-stranded linker to array surface; dsDNA, one strand shown
In short: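 A custom Agilent array was converted to double-stranded form by primer extension with Cy5-dUTP and blocked with 2% BSA. Protein at 200 nM in PBS with 2% BSA, salmon testes DNA and 50 µM zinc acetate was applied for 1 h at 25 °C, followed by washing. The proteins were polyhistidine–DsRed N-terminal fusions of transcription factors, expressed in E. coli BL21-CodonPlus and Ni–NTA-purified. The binding signal is per-feature fluorescence intensity (arbitrary units) from an Axon 4000B scanner.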

OsWRKY34, sequence (Q0JBA9 entry or part of it): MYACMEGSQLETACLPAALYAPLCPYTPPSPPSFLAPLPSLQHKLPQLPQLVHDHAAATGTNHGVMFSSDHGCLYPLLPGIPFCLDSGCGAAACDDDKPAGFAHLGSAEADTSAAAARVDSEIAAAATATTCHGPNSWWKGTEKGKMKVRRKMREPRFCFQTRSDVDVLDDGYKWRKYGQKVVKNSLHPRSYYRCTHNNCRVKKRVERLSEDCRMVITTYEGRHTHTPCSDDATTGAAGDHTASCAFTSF

Sequence | binding signal
GACCTAGCTCTGCCCTTTCTTTCTGAAATAAATAATGCATCGGAGTCACCTAGTGCAG | 8960 fluorescence intensity (a.u.)
GTGGTTGATTTGACCTTTTACATTGTACAGATGGTATTGGCGGAGTCACCTAGTGCAG | 8480 fluorescence intensity (a.u.)
GCATCTCCACAGTCCACACTGTGCGCGCCATTCTTATCCTCGGAGTCACCTAGTGCAG | 14100 fluorescence intensity (a.u.)
TTTTTTTCTTTCCGTATCTTTTTCTTTTTTTGGTTTTTTACGGAGTCACCTAGTGCAG | 8410 fluorescence intensity (a.u.)
TGTCTACATACGCTCAATCCATTATTCCCCTATTACATCACGGAGTCACCTAGTGCAG | 9500 fluorescence intensity (a.u.)
CTGCTAGCCCGGTTAATCTACCAAAACCCGTCTTGATTTACGGAGTCACCTAGTGCAG | 9070 fluorescence intensity (a.u.)
TTCAATGACAATGTTGACTTTTTGACAAACGTTTAACCTTCGGAGTCACCTAGTGCAG | 10200 fluorescence intensity (a.u.)
GACGGGTGTTTCTAGGGTTAAGGTTAGGTTTTTTTTTTGACGGAGTCACCTAGTGCAG | 9680 fluorescence intensity (a.u.)
GCGGTGGAGGCGGTGGCGGTGGTGGCGGTGGTGGAGGATGCGGAGTCACCTAGTGCAG | 21200 fluorescence intensity (a.u.)
GGCAACCACCTCAATTATTATTCCATTCCCTACCACCACTCGGAGTCACCTAGTGCAG | 9980 fluorescence intensity (a.u.)
AATCAGAATATTACCTTCTTGTATTTGTTCTCTGTAGGAACGGAGTCACCTAGTGCAG | 8870 fluorescence intensity (a.u.)
AATTTTGACTTTTTCTTGACTAATTAGGCCATCCGATGGGCGGAGTCACCTAGTGCAG | 17800 fluorescence intensity (a.u.)
TACACCCTTGGGCCCACCTGTCAACCTCTCACCCTATATTCGGAGTCACCTAGTGCAG | 11900 fluorescence intensity (a.u.)
CACCATTGGGATGGGTGCCTATTTCTTGGAGACCGTTGACCGGAGTCACCTAGTGCAG | 17300 fluorescence intensity (a.u.)
CAGAGCAGGGGAGGGGAGGGGAGGGGATCCTGGTGAGCCTCGGAGTCACCTAGTGCAG | 17600 fluorescence intensity (a.u.)
CAACCCCACCGCCGCCGCCGCAAACCGTCTCGCCGTCGCCCGGAGTCACCTAGTGCAG | 11600 fluorescence intensity (a.u.)
TCCACTATGGCCATCCTGATATCTTTGATCGTCTTTTCCACGGAGTCACCTAGTGCAG | 17500 fluorescence intensity (a.u.)
GGCCCTGAGCTCTCTCTTGCTGCTTCTTTTAATGGGTTTTCGGAGTCACCTAGTGCAG | 9680 fluorescence intensity (a.u.)
ATGGAGGCGGTGGTCGGAGGTGGCAGACGATGCTCGGGGACGGAGTCACCTAGTGCAG | 8040 fluorescence intensity (a.u.)
ATCCCCAGCCTCCAATACCGGTCCCGTGCTTGTTTTTCTTCGGAGTCACCTAGTGCAG | 9470 fluorescence intensity (a.u.)
TCAGCTATCATAGTCTTCTAGAATGCTCTTCTTGTCAGATCGGAGTCACCTAGTGCAG | 8220 fluorescence intensity (a.u.)
GGTTGGTGTGGACCTTGCCCATTGTGAAACTTTGGTCAAACGGAGTCACCTAGTGCAG | 8070 fluorescence intensity (a.u.)

Sequence | binding signal
ATCGTTATCTATTGCCGTATGTTATTTCGTTGTTCCGTCTCGGAGTCACCTAGTGCAG | 8920 fluorescence intensity (a.u.)
GTTTAGTTGATTTCAGGGCCAGTTCTTGTGGGGTTTTCAACGGAGTCACCTAGTGCAG | 8490 fluorescence intensity (a.u.)
TGCGTGGGTCCCAACTCCGGCCGTCTTCCGCCGTTGGATCCGGAGTCACCTAGTGCAG | 8940 fluorescence intensity (a.u.)
ATATGGCATTGTTTCTGTGTTATTCAGGCGCACCTTTAAACGGAGTCACCTAGTGCAG | 10100 fluorescence intensity (a.u.)
GCCAAGGCCTTACTGCTGCTTCTGTTTCTTGCCACCAATGCGGAGTCACCTAGTGCAG | 9650 fluorescence intensity (a.u.)
ATAGATGACGCCGTTGATTTTTTCTCACATGTTTGACCGTCGGAGTCACCTAGTGCAG | 15600 fluorescence intensity (a.u.)
CACAGCGTCCACACCCGCGCCGCCGCCGCCCTCACCCTCGCGGAGTCACCTAGTGCAG | 8760 fluorescence intensity (a.u.)
TTTGTTGGTGTTATGTTGACTTTTTTTTGGGAACATTACTCGGAGTCACCTAGTGCAG | 17400 fluorescence intensity (a.u.)
TTTTTATATACCGGTAAATATCCGCTACCGTATTCGTTCCCGGAGTCACCTAGTGCAG | 10200 fluorescence intensity (a.u.)
CCGCTGGCCCTTGTTGACACCTTGACTACGAAATGTATTCCGGAGTCACCTAGTGCAG | 8980 fluorescence intensity (a.u.)
CTCCAGCCGATATACATGCAGCCGCTGTCATCTTTTGTTCCGGAGTCACCTAGTGCAG | 9100 fluorescence intensity (a.u.)
GAGCTCGGCGAAATCGATCTGTGGGAGGGAGGGCGGCGAGCGGAGTCACCTAGTGCAG | 9110 fluorescence intensity (a.u.)
ATTGACTTTTTTAAAAATGTTTGACCATTCGTCTTATTCACGGAGTCACCTAGTGCAG | 9010 fluorescence intensity (a.u.)
ACTCACACTAGCTTGAAACTATCTGCGTACTCAAATTCAACGGAGTCACCTAGTGCAG | 8080 fluorescence intensity (a.u.)
CCAACCGCCGCGCCGCTTCGCTGTCTTCACCGTGCCGCTCCGGAGTCACCTAGTGCAG | 8620 fluorescence intensity (a.u.)
TCTCCTGGTTTTGTGTGTTAGCGCTGTCAGTGTGTGGGTGCGGAGTCACCTAGTGCAG | 8120 fluorescence intensity (a.u.)
ACATCCTTCTGGGTTGATTTTTTTCTATAGAGGGGTAGGTCGGAGTCACCTAGTGCAG | 8590 fluorescence intensity (a.u.)
TTTTTGGGTGGGAGTTGTATTTTTTTAACATGTGGGAAAACGGAGTCACCTAGTGCAG | 21300 fluorescence intensity (a.u.)
TGTTGATTTTTTAAAATATGTTTGACCGTTCGTCTTATTCCGGAGTCACCTAGTGCAG | 10700 fluorescence intensity (a.u.)
ACAGCTCTGCTCAACCTTGCCATCTCGATCAATCGATCCTCGGAGTCACCTAGTGCAG | 11400 fluorescence intensity (a.u.)
AGTAGGAGGGTGGGTATTTGCAACAAAATGACTTATGAGGCGGAGTCACCTAGTGCAG | 12800 fluorescence intensity (a.u.)
